Sm TGR inh: qHTS Assay for the Inhibitors of Schistosoma Mansoni Peroxiredoxins | Schistosoma mansoni thioredoxin glutathione reductase (TGR), Q962Y6 | purified TGR, DTNB reduction, TNB absorbance 405 nm | Potency, µM (doses to about 114 µM), without a hit: at the highest dose activity change, negative = inhibition, actives largely listed as inhibitors | 360,000 tested, 3% active | AID 485364, 2010; note: potency is the fitted concentration of half-maximal effect; % is set by controls: 0 for no effect and ±100 for the full control effect; nearly all actives have a fitted effect of over 60% in size
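First, TGR (20 nM dispensed) and NADPH were mixed with compound. Second, a 15 min room-temperature incubation followed. Third, further NADPH and then DTNB were added to start the reaction. Finally, TNB absorbance was monitored kinetically.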
Cycloheximide cs: Cycloheximide Counterscreen for Small Molecule Inhibitors of Shiga Toxin; cell reporter, cycloheximide protein synthesis inhibition counterscreen; max response, %; 300,000 tested, 12% active; AID 2314, 2010; in the data active = max response mostly above about 13%, no sharp cut-off; inactive = mostly below about 14%; note: read at 38.3 µM for the half of the compounds with a filed dose; 0% is about no effect
NS1 function inh: qHTS Assay for Inhibitors of Influenza NS1 Protein Function; Potency, µM (series often up to 46.1 µM), inactives show top-dose activity, positive = more growth; 270,000 tested, 0.4% active; calls by dose curve; note: potency is the fitted concentration of half-maximal effect; actives are rising curves; nearly all actives have a fitted effect of over 50% in size
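Growth recovery, yeast-based: influenza A NS1 expressed in S. cerevisiae causes slow growth, and suppressors are detected by OD600. The parent strain without NS1 is used as positive control.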
Shiga inhibitor: A qHTS for Small Molecule Inhibitors of Shiga Toxin | inhibition, % at 38.7 µM | Vero cells, Shiga toxin protein synthesis inhibition reporter | 290,000 tested, 9.2% active; in the data active = inhibition mostly above about 28%, no sharp cut-off; inactive = mostly below about 43%; note: 0% is about no effect
Pf growth 48h: Primary qHTS for delayed death inhibitors of the malarial parasite plastid, 48 hour incubation; P. falciparum luciferase growth in erythrocytes, 48 h; 310,000 tested, 5.9% active; Potency, µM (doses to about 28.7 µM), for inactives: top-dose activity change, negative = inhibition, usual class: inhibitors; note: potency is the fitted concentration of half-maximal effect; % is set by controls: 0 for no effect and ±100 for the full control effect
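Erythrocytes infected with P. falciparum carrying an integrated firefly luciferase reporter (2% hematocrit, 0.1% parasitemia final) were exposed to compounds in RPMI 1640 with 0.5% Albumax at 37 C, 5% CO2. Growth inhibition was scored as reduced luminescence.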
Pf growth 96h: Primary qHTS for delayed death inhibitors of the malarial parasite plastid, 96 hour incubation | P. falciparum luciferase reporter growth, 96 h | Potency, µM (doses to about 28.7 µM), without a hit: at the top dose activity change, negative = inhibition, usual class: inhibitors | 320,000 tested, 6.9% active | AID 504834, 2011; note: potency is the fitted concentration of half-maximal effect; % is set by controls: 0 for no effect and ±100 for the full control effect
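Compounds incubated with erythrocytes infected by luciferase-expressing P. falciparum (2% hematocrit, 0.05% parasitemia final) for 96 hours, 37 C in 5% CO2. Growth inhibition scored as decreased luciferase luminescence.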
* = called active by the depositor; i = inactive; ? = inconclusive; / = not tested or not shown; [ ] = remark or other dose. Shown are actives, neighbours in structure and some others; about 21% of the full set was active somewhere. Unless noted, calls come from the whole dose curve; as a rule, active = well fitted curve in the direction sought with a large enough effect; inconclusive = small, poorly fitted or top-dose-only effect, or another doubt; inactive = no such curve, though single readings can be large; an effect the other way counts as inactive or inconclusive.

SMILES	Sm TGR inh	Cycloheximide cs	NS1 function inh	Shiga inhibitor	Pf growth 48h	Pf growth 96h
CS(=O)(=O)N(CC(=O)NCC1CCCO1)c1cccc(Cl)c1 (stereo not drawn)	5%	15*	-35%	19	?	20%
CC1=Cc2ccccc2C(C#N)N1C(=O)c1ccccc1 (stereo not drawn)	-2%	7	5%	47	-3%	4%
Oc1c(C(c2cccc(Cl)c2)N2CCOCC2)sc2nc(-c3ccco3)nn12 (stereo not drawn)	-1%	/	/	/	/	/
C/C(=N\OC(=O)c1ccc(F)cc1)c1sc(-c2ccccc2)nc1C	12%	19*	-1%	54	79%	25%
O=C(Cn1cc(S(=O)(=O)Cc2cccc(Cl)c2)c2ccccc21)NCc1ccccc1Cl	1%	/	/	/	/	/
CCCCOc1ccc(CCC(=O)N/N=C/c2ccco2)cc1	?	12*	-4%	11	?	-22%
CC(C)C[C@H](NC(=O)N1CCCCCC1)C(=O)N[C@H](Cc1cn(C)c2ccccc12)C(=O)N[C@H](Cc1ccccn1)C(=O)O	/	-5	/	-4	/	/
COc1ccc(C(=O)Nc2cc(OC)ccc2OC)cc1	-2%	15	-24%	24	67%	6%
Cc1ccccc1NC(=O)CSc1c(C(C)C)cnc2c1c(=O)n(C)c(=O)n2C	-4%	/	/	/	/	/
COc1ccc(S(=O)(=O)N2CCCCC2)cc1NC(=O)CSc1ncnc2ccccc12	2%	-3	19%	-9	12µM*	2.3µM*
CCc1cccc(NC(=O)CCCn2nc(CC)n3c(cc4occc43)c2=O)c1	-18%	9	9%	-1	?	12µM*
C/C(=N\NC(=O)c1nn(C)c(C)c1Br)c1cccc(NC(=O)c2ccoc2C)c1	-2%	46*	8%	24*	14%	?
CSc1nsc(NC(=O)OCc2ccc(Cl)cc2)n1	3%	11	-91%	12	-1%	231%
COc1ccc(N=C2S/C(=C\c3ccco3)C(=O)N2CC(C)C)cc1	45µM*	-6	7%	19	?	?
O=C(/C=C/c1cccc(Cl)c1Cl)OCC(=O)N1CCOCC1	-8%	/	/	/	4%	14%
CCCNc1nc(Cl)nc(Nc2ccc(Cl)cc2)n1	-25%	15*	-45%	8	28%	0%
CCOC(=O)c1ccc(NC(=O)CSc2ccc(-c3cccnc3)nn2)cc1	3%	16*	/	54	-21%	-21%
COc1ccc2c(c1OC)C(=O)OC2C/C(=N\NC(N)=O)c1ccccc1 (stereo not drawn)	-1%	5	/	23	12%	13%
Cc1ccc(-c2c(C(=O)N/N=C/c3ccco3)nnn2-c2nonc2N)cc1	-26%	-4	12%	-5	?	?
CC(=O)c1cccc(N(CC(=O)N2CCCC2)S(C)(=O)=O)c1	45µM*	9	1%	-5	12%	/
CC1CCC(NC(=O)c2ccc(CS(=O)(=O)c3c(Cl)cccc3Cl)o2)CC1 (stereo not drawn)	0%	/	/	/	/	/
O=C1c2ccccc2-c2nnc(-c3ccc(F)cc3)cc21	-22%	42*	/	80*	-17%	?
COc1ccc(NC(=O)c2ccc(-n3cnnn3)cc2)c([N+](=O)[O-])c1	1%	7	-8%	-5	20%	?
C=CCn1c(NCc2cc(Cl)ccc2O)nc2ccccc21	-6%	1	-29%	-6	?	?
COc1ccc(Cl)cc1S(=O)(=O)NCc1nc2nc(C)cc(C)n2n1	6%	-2	-1%	4	-5%	?
SMILES	Sm TGR inh	Cycloheximide cs	NS1 function inh	Shiga inhibitor	Pf growth 48h	Pf growth 96h
O=C(NN1C(=O)/C(=C/c2cc([N+](=O)[O-])ccc2O)SC1=S)c1ccccc1O	35µM*	/	/	/	31%	3%
O=C(NNC(=S)Nc1ccc(Cl)cc1Cl)C1CC1	2%	26*	9%	21	36%	-26%
FC(F)(F)c1cccc(Sc2nc(-c3ccccc3)nnc2C(F)(F)F)c1	-34%	0	5%	14	12µM*	?
CC1CC1C(=O)OCC(=O)NC(=O)NC12CC3CC(CC(C3)C1)C2 (stereo not drawn)	-14%	43*	/	86*	35%	37%
Cc1ccc(NC(=O)CN(C)S(=O)(=O)c2cccc3cccnc23)cc1C	-9%	-1	12%	15	15%	13µM*
CCC(C)c1ccc(S(=O)(=O)N2CCN(C(C)CC(=O)O)CC2)cc1 (stereo not drawn)	27%	-2	/	-4	10%	13%
CC(C)(C)OC(=O)CNC(=O)c1[nH]cnc1C(=O)Nc1ccc(CNC(=O)OC(C)(C)C)cc1	13%	5	-31%	10	13µM*	13µM*
CN(Cc1ccon1)Cc1cn(C)nc1-c1cccc(Cl)c1	12%	33*	-2%	71	179%	-8%
O=C(COC(=O)c1ccc(O)cc1)Nc1ccccc1	-27%	13	-3%	13	30%	48%
Cn1c(Cn2c(=O)sc3ccccc32)nnc1SCC(=O)N1CCOCC1	-14%	4	-8%	-1	7%	-20%
CN(CC(=O)Nc1ccc(F)cc1)C(=O)CNC(=O)C1CCCCC1	7%	/	/	/	10%	1%
COc1ccc(NC(=O)CCCn2c(=O)c3sccc3n(Cc3ccc(C)cc3)c2=O)cc1	1%	0	24%	-1	-11%	3%
CC1CCCC(NC(=O)C2N(CCCN3CCCC3)C(=O)C3C(C(=O)Nc4ccc(Cl)cc4)C4C=CC32O4)C1C (stereo not drawn)	3%	3	-1%	5	?	5.9µM*
COc1ccc(OC)c(C2NC(=O)NC(C)=C2C(=O)Nc2cc(C)cc(C)c2)c1 (stereo not drawn)	-5%	/	/	/	/	/
CCOC(=O)c1[nH]c2cc3c(cc2c1NC(=O)CN1CC(C)CC(C)C1)OCO3 (stereo not drawn)	-12%	2	6%	45	-2%	5.9µM*
Cc1cc(F)ccc1NC(=O)c1cnccn1	-15%	12	/	11	?	236%
O=C1[C@H]2[C@H]3C=C[C@@H](C4[C@H]3[C@@H]3C(=O)N(CN5CCSCC5)C(=O)[C@H]43)[C@H]2C(=O)N1CN1CCSCC1 (stereo partly drawn)	/	/	5%	/	/	/
NC(=O)C1CN(C(=O)c2cccc(S(=O)(=O)N3CCc4ccccc43)c2)c2ccccc2O1 (stereo not drawn)	-2%	/	/	/	8.3µM*	?
COc1cc(/C=N/Nc2nc(Nc3ccccc3)nc(N3CCCCC3)n2)ccc1OCC(=O)O	-10%	8	/	9	130%	?
